# HEK293 tox – cytotoxic compounds in HEK 293 cells. AID 1345083. 94,000 tested, 6.6% active. Potency, µM (series often up to 115 µM), hits mostly inhibitors. HEK 293 viability, ATP luminescence (CellTiter-Glo), 48-72 h; note: nearly all actives have a fitted effect of over 60% in size
#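 HEK 293 cells seeded at 250 cells/well were exposed to compound for 48 or 72 hr at 37 degree Celsius. Viability taken as ATP content by CellTiter-Glo luminescence.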
# Luciferase inh – blocks purified firefly luciferase enzyme activity | purified P. pyralis luciferase, luminescence, biochemical | Potency, µM (doses to about 115 µM), actives largely listed as inhibitors | 76,000 tested, 2.5% active | AID 1347043; note: nearly all actives have a fitted effect of over 65% in size
# Target sequence (P08659 whole entry, looked up): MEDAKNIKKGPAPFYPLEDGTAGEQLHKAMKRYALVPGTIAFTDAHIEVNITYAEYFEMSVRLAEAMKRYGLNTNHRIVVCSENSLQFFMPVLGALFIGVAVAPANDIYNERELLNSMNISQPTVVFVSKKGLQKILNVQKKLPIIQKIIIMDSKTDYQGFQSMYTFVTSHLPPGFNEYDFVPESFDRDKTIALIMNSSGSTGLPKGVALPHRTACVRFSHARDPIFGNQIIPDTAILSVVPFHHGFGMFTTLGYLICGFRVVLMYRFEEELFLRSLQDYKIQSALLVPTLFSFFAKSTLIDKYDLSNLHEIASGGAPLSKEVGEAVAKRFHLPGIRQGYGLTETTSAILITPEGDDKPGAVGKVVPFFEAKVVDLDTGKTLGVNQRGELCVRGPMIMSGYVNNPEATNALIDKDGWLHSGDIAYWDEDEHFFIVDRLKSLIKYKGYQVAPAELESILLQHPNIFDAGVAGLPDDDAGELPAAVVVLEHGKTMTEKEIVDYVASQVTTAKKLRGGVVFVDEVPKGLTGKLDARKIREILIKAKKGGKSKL
#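 Biochemical qHTS: compound (6-point titration) added to 10uM D-luciferin plus 10uM ATP in Tris acetate pH 7.5 buffer with Mg, Tween-20 and BSA, then purified enzyme at 10nM; light output imaged.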
# NIH3T3 tox – cytotoxic compounds in NIH 3T3 cells. NIH 3T3 viability, CellTiter-Glo ATP luminescence, 48-72 h. AID 1345082. 94,000 tested, 4.3% active. Potency, µM (doses to about 96.7 µM), hits mostly inhibitors; note: nearly all actives have a fitted effect of over 55% in size
#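 Cytotoxicity was measured by CellTiter-Glo ATP luminescence after 48 or 72 h compound exposure at 37 °C. Mouse NIH 3T3 fibroblasts were seeded at 400 cells/well and dosed by 23 nL pin transfer.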
# GPT2 inhibitor – inhibitors of human GPT2 alanine aminotransferase. Q8TD30. Recombinant GPT2, coupled pyruvate oxidase/HRP Amplex Red fluorescence. Potency, µM (doses to about 57.7 µM), hits mostly inhibitors. 100,000 tested, 0.25% active. AID 1671188; note: nearly all actives have a fitted effect of over 60% in size
#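 GPT2 10ng/uL, a-KG 250uM, L-Ala 2mM, HEPES pH7.5 + 0.0001% Tween; 30 min RT. Then Amplex mix (PO/HRP/ThPP), 30 min RT dark, fluorescence. AOA 50uM used as positive control.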
# hNpr1 antagonist – human Npr1 receptor antagonism; HEK293 hNpr1 GloSensor cGMP, ANP-stimulated luminescence; Potency, µM (top dose mostly 46.3 µM), actives largely listed as inhibitors; 76,000 tested, 1.6% active; calls by dose curve; note: nearly all actives have a fitted effect of over 60% in size
#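 Compound pre-incubated 30 min at room temperature on GloSensor-loaded HEK293 cells stably carrying hNpr1 and the pGS-40F cGMP biosensor. Stimulation uses hNppA at 0.1 nM final; luminescence is taken at baseline and 20 min post-agonist.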
# A number is an active result; . = inactive; ? = inconclusive; / = not tested or not shown; [ ] = another dose, or the depositor's remark. A selection: hits, their analogues and other compounds. The true share with any hit is near 10%. Unless noted, calls come from the whole dose curve; as a rule, active = well fitted curve in the direction sought with a large enough effect; inconclusive = small, poorly fitted or top-dose-only effect, or another doubt; inactive = no such curve, though single readings can be large; an effect the other way counts as inactive or inconclusive.
SMILES,HEK293 tox,Luciferase inh,NIH3T3 tox,GPT2 inhibitor,hNpr1 antagonist
C[S+](=O)([O-])N1CCc2nc(C3CC3)nc(-c3ccc(Cl)cc3)c2C1,?,/,32µM,.,/
N#Cc1cccc(C(=O)N2CCCN(Cc3ccncc3)C(c3ccccc3)CC(=O)NCC2)c1 (centres undefined),.,.,.,.,.
O=C(Nc1ccc(F)cc1)OC1CN(Cc2ccco2)C(=O)CN(C(=O)c2cccs2)C1 (centres undefined),?,/,.,/,/
COc1ccc(-c2nnc3ccc(N(C)Cc4ccccc4)nn23)nc1,?,.,?,.,.
CC(=O)NCCC(=O)N1CCC(n2c(=O)[nH]c3ccccc32)CC1,.,/,.,.,/
Cc1nc(C)c(C(=O)N2CC(Oc3ccc(-c4noc(-c5ccccc5)n4)cc3)C2)s1,.,?,.,.,?
CC(C)c1nc2c(c(-c3ccc(Cl)cc3)n1)CCN(Cc1ccc(F)cc1)CC2,39.8µM,/,?,.,/
CCCn1cc(CNC(=O)c2cc3c(s2)CCC(C)C3)cn1 (centres undefined),?,32µM,?,.,?
CCOc1ccc(NC(=O)N2[C@@H]3CC[C@H]2CC(NC(=O)c2ccc(F)cc2)C3)cc1 (some centres undefined),?,/,?,.,/
Cc1ccc(S(=O)(=O)N(C)C2CCOc3ccccc32)cc1 (centres undefined),100µM,.,?,.,.
CC1=C[C@@H](CN)[C@H](C(C)C)C[C@H]1Cc1nc2ccc(C)cc2[nH]1,45µM,.,40µM,.,.
O=C1CC2(CCN(C(=O)C3CCN(C(=O)C4CC4)CC3)CC2)Oc2ccccc2N1,.,/,.,.,/
COCCNC[C@@H]1C=C(C)[C@H](Cc2nnc(-c3ccc(N(C)C)cc3)o2)C[C@H]1C(C)C,25µM,.,40µM,.,.
CC(C)(C)C(=O)Nc1cnc(-c2cccnc2)nc1,.,28µM,.,.,.
CC1(C)[C@H](Cc2cc(CN3CCOCC3)on2)C[C@@H]1N(Cc1ccco1)Cc1ccco1,?,.,?,.,.
O[C@H]1[C@H](NCc2ccc(OC(F)(F)F)cc2)[C@H]2CO[C@H](O2)[C@@H]1N1CCOCC1,.,.,.,?,.
Cc1ccc(C(=O)NC2CCN(c3cnn(CC4CC4)c(=O)c3)CC2)cc1C,.,.,.,.,.
CN(C)C[C@@H]1CN(Cc2ccccc2)C[C@H]1NC(=O)C1CC1,.,/,.,.,/
Cc1ccc(-n2c(C3CCN(C(=O)c4cccc(F)c4)CC3)n[nH]c2=O)cc1,.,.,35µM,.,.
Cc1c(-c2ccccc2)[nH]c2c(CNC(=O)c3ccc(=O)n(C)n3)cc(Cl)cc12,28µM,?,?,.,11µM
O=C(c1cccc(F)c1)N1CCC2(CC1)CC(N(Cc1ccc(F)cc1)C1CC1)CCO2 (centres undefined),?,.,?,.,.
O=C1CO[C@H]2CCN(Cc3ccccc3Cl)CC[C@@H]2N1c1ccccc1,79.4µM,.,?,.,.
Cc1ccc2nc3n(c2c1)[C@@H](CNS(=O)(=O)Cc1ccccc1)COC3,?,.,?,.,?
COc1ccc(OC)c(NC(=O)Nc2cccc(-c3ccc(N4CCCCC4)nn3)c2)c1,?,0.25µM,.,.,13µM
O=C(NCCN1CCCCC1)c1ccc(-c2ccc(N3CCCCC3)nc2)cc1,?,?,20µM,.,.
SMILES,HEK293 tox,Luciferase inh,NIH3T3 tox,GPT2 inhibitor,hNpr1 antagonist
CCN1c2cc(C(=O)Nc3ccc(OC)c(OC)c3)ccc2C(=O)N2CCCCCC21 (centres undefined),44.7µM,.,?,.,.
Cc1noc2c(-c3cccc(O)c3)cc(-c3cccs3)nc12,71µM,.,40µM,.,.
Cc1ccc(CNC(=O)C2CCN(C(=O)c3ncn4c3COC(c3ccccc3)C4)CC2)cc1 (centres undefined),.,16µM,.,.,.
O=C(c1ccc(Cl)cc1)N1CCC2(C1)C(=O)N(CCc1ccccc1)c1ccccc12 (centres undefined),?,/,?,.,/
COc1ccc(CNC(=O)c2cc(-c3ccc([S+](C)(=O)[O-])cc3)nc3c2cnn3C)cc1,.,/,.,?,/
CN1c2cc(C(=O)Nc3cc(F)cc(F)c3)ccc2C(=O)N2CCCCCC21 (centres undefined),?,?,?,.,?
O=C(NCc1ccc(Cl)cc1)C1CCCN(c2cnn(Cc3ccccc3)c(=O)c2)C1 (centres undefined),?,.,?,.,.
COc1ccc(-c2cn3c(n2)CO[C@@H](CNC(=O)CCC(=O)O)C3)cc1,.,.,.,.,.
COc1cccc(C(=O)NC2CCN(c3nccc(Nc4ccccc4OC)n3)CC2)c1,39.8µM,/,?,.,/
NC(=O)c1cc2c(nc1N1CCC3(CCCN(CC4CCC4)C3)C1)CCC2 (centres undefined),.,.,.,.[11.5 µM],.
Cc1ccc(C2=NC3(CCN(C(=O)c4ccsc4)CC3)ON2)cc1,.,40µM,.,.,.
O=C(c1ccc(Cl)cc1)N1CCOCC2(C1)CN([S+](=O)([O-])c1ccccc1)C2,?,.,50.1µM,.,.
C/C=C(\C)C(=O)O[C@H]1C[C@](C)(O)[C@H]2CC=C(C)[C@H]2[C@@H]2OC(=O)[C@H](C)[C@H]21,/,/,/,.,/
O=C(NCc1ccc(F)cc1)c1ccc2nc(-c3ccccn3)oc2c1,?,/,?,.,/
CN1CCC(CN2CCC3(CC2)OCCN(c2ccc(F)cc2)C3=O)CC1,?,.,?,.,.
Cc1ccc(Nc2ccnc(N3CCC(C(=O)NCc4ccc5c(c4)OCO5)CC3)n2)cc1,?,/,18µM,.,/
CC(C)(Oc1nn(Cc2cccc(Cl)c2)c2ccccc12)C(=O)NCCN1CCOCC1,50µM,.,?,.,.
COc1ccc(F)cc1-c1cccc(C(=O)NCC(=O)NCc2ccc3c(c2)OCO3)c1,50µM,/,?,/,/
Cc1nn2c(c1-c1ccccc1OCc1ccccc1)N(C(=O)Cc1ccccc1)CCC2,79µM,.,45µM,.,?
Cc1cccc(CN(C)C2CCCc3ccccc32)c1 (centres undefined),.,.,.,.,.
CCOC(=O)CCNC(=O)N1CCC(N2C(=O)C3(CCCCC3)C2c2ccccc2)CC1 (centres undefined),.,/,.,.,/
COc1cccc(C(=O)NC[C@@H]2CC[C@H]3C[C@@H]2C3(C)C)c1,89µM,.,?,.,.
Cc1nc2c(c(-c3ccc(O)cc3)n1)CN(Cc1ccc(C(F)(F)F)cc1)CCC2,31.6µM,.,?,.,?
Cc1noc(C)c1-c1cc(-c2ccc(CN(C)C)cc2)cn2cncc12,?,.,28µM,.,.
O=C(C1CCCCN1Cc1ccc(-c2ccsc2)cc1)N1CCC(Cc2ccccc2)CC1 (centres undefined),?,/,35µM,.,/
CCn1nc(C)c(-c2cc(C(=O)NCCc3noc(-c4ccccc4)n3)no2)c1C,50.1µM,?,?,.,.
CC(C)(C)C(=O)NC1CCN(Cc2cccc(-c3cccs3)c2)CC1,?,/,?,.,/
C#CCN(Cc1nc(-c2ccc(OC)c(C)c2OC)oc1C)C1CCCCC1,?,.,?,.,.
COc1ccc(Cn2c(C3CCN(C(=O)c4cc(C)cc(C)c4)CC3)n[nH]c2=O)cc1,.,.,.,?,.

# Bioassay records (PubChem)
